Source: ChEMBL document CHEMBL4513216, “Probing the Open Global Health Chemical Diversity Library for Multistage-Active Starting Points for Next-Generation Antimalarials” (ACS Infect Dis, 2020)
The campaign covered roughly 68,000 compounds. About 2,700 (4%) showed an effect of 50% or more. Shown is part of a subset that was picked to be rich in strong results.

System: Plasmodium berghei
Test: Screen against P. berghei liver stage (PbLuc), transformed with Luciferase, at 2uM
Assay type: functional, HepG2
Conditions: tested at 2 uM

Q: How did the INHIBITION turn out when `CCCn1nccc1C(=O)Nc1nc(C)c(C)s1` was run?
A: -44.44%

Q: `CN(C)Cc1nnc2n1CCN(Cc1ccccn1)CC2` was tested. Which INHIBITION did it give?
A: -16.67%

Q: `NC(=O)c1cccc(CN2CCc3c(ncn3C3CC3)C2)c1` was tested. Which INHIBITION did it give?
A: 11.95%

Q: How did the INHIBITION turn out when `COCC(O)CN(C)C(=O)NC1CCN(Cc2ccccn2)CC1` (stereo not drawn) was run?
A: 54.85%

Q: For `COc1cc(CN2CCC3(CC2)[C@H](O)C[C@@H]3OCCO)ccc1F`, which INHIBITION is on record?
A: -6.64%

Q: `COC1CCN(S(=O)(=O)N2CCCC2c2ccco2)CC1` (stereo not drawn) was tested. Which INHIBITION did it give?
A: 36.28%

Q: `CN(CCc1ccccn1)Cc1nccn1Cc1ccccc1` was tested. Which INHIBITION did it give?
A: -9.98%

Q: For `Cc1cnc2c(c1NCc1ccncc1)c(=O)n(C)c(=O)n2C`, which INHIBITION is on record?
A: 29.42%

Q: How did the INHIBITION turn out when `COc1ccc(C2=CCN(C(=O)C3CCCN(C(C)=O)C3)CC2)cc1` (stereo not drawn) was run?
A: 68.24%

Q: Which INHIBITION does the source give for `O=C(Nc1cnn(CCN2CCOCC2)c1)c1ccccc1O` here?
A: -12.48%

Q: How did the INHIBITION turn out when `O=c1oc(-c2cccs2)nn1CC(O)c1ccccc1` (stereo not drawn) was run?
A: 60.95%

Q: With `CN(CCc1ccccn1)C(=O)C1Cc2ccccc2CN1C` (stereo not drawn) as the compound, how does the INHIBITION read?
A: 31.78%

Q: With `O=C(c1ccnc(-n2ccnc2)c1)N1CCCC(n2ccnc2)C1` (stereo not drawn) as the compound, how does the INHIBITION read?
A: 70.27%

Q: `CCN1C(=O)C(c2ccccc2)CC12CCN(c1ncccn1)CC2` (stereo not drawn) was tested. Which INHIBITION did it give?
A: 30.4%

Q: How did the INHIBITION turn out when `Cc1cncc(C(=O)N2Cc3ccccc3C3(CCN(C)CC3)C2)c1` was run?
A: 5.28%

Q: `COCc1ccccc1C(=O)N1CCCC1Cn1nc(C)cc1C` (stereo not drawn) was tested. Which INHIBITION did it give?
A: -63.06%

Q: With `CC(=O)N1CCCC1C(=O)NCCOc1cccc(F)c1` (stereo not drawn) as the compound, how does the INHIBITION read?
A: 16.25%

Q: With `Cc1ccsc1CN1C[C@@H]2CN(Cc3cccnc3)CCO[C@@H]2C1` as the compound, how does the INHIBITION read?
A: 4.26%

Q: For `CN(C)C(=O)N1C[C@H]2CN(Cc3cccc(F)c3)C(=O)[C@H]2C1`, which INHIBITION is on record?
A: 18.8%

Q: For `CCn1c(=O)nc(N)c2c(-c3ccc(OC)cc3)csc21`, which INHIBITION is on record?
A: -37.19%

Q: Which INHIBITION does the source give for `Cc1nc(CCN)cc(N(C)Cc2nc3ccc(F)cc3[nH]2)n1` here?
A: -3.87%

Q: For `CCc1csc(C2CCCN(C(=O)c3ccc(=O)n(CC)n3)C2)n1` (stereo not drawn), which INHIBITION is on record?
A: 60.09%

Q: For `CC(Cn1cccn1)NC(=O)NCCc1cccnc1` (stereo not drawn), which INHIBITION is on record?
A: 10.53%

Q: How did the INHIBITION turn out when `O=C(O)COCC(=O)NC1CC2(CCCCC2)Oc2ccccc21` (stereo not drawn) was run?
A: 13.22%

Q: Which INHIBITION does the source give for `CC(C)(C)c1n[nH]cc1CNC1CCC(O)CC1` (stereo not drawn) here?
A: -57.67%

Q: With `O=C(O)c1ccccc1-n1cnc(CN2CCCCCC2)c1` as the compound, how does the INHIBITION read?
A: 25.41%

Q: For `O=C(c1ccncc1F)N1CCc2onc(COc3cccnc3)c2C1`, which INHIBITION is on record?
A: 54.89%

Q: Which INHIBITION does the source give for `CC(=O)N1CCCN(C(=O)c2ccc(=O)n(C)c2)c2ccccc21` here?
A: 28.18%

Q: How did the INHIBITION turn out when `CC(C)C[C@H](NC(=O)Nc1ccc(F)c(Cl)c1)C(=O)O` was run?
A: -9.89%

Q: `Cc1ccc(C(=O)N2C[C@H](NS(C)(=O)=O)[C@@H](C(C)C)C2)cc1F` was tested. Which INHIBITION did it give?
A: -43.88%

Q: With `CN(C)C(=O)N1CCN(c2ccc3ccc(C(=O)NC4CC4)cn23)CC1` as the compound, how does the INHIBITION read?
A: 23.26%

Q: With `COCCO[C@H]1CCN(C(=O)c2cc(C)on2)[C@H]1Cc1ccccc1` as the compound, how does the INHIBITION read?
A: 62.46%

Q: How did the INHIBITION turn out when `Cc1cncc(C(=O)N2CCN(c3cnn(C)c(=O)c3)CC2)c1` was run?
A: 41.05%

Q: With `COC(=O)Cn1c(=O)[nH]c2cn(-c3ccc(F)cc3)c(=O)n21` as the compound, how does the INHIBITION read?
A: -3.97%

Q: `O=C1CCC(c2nc(C3CCNCC3)no2)N1` (stereo not drawn) was tested. Which INHIBITION did it give?
A: -6.77%

Q: How did the INHIBITION turn out when `CC(=O)NC1CCCN(C(=O)NCc2cc[nH]n2)C1` (stereo not drawn) was run?
A: 45.83%

Q: With `COc1ccc(OC)c2c(C)cc(N(C)Cc3cc(C)on3)nc12` as the compound, how does the INHIBITION read?
A: 38.87%

Q: For `O=C(c1ccccn1)N1CCCC(c2ncncc2-c2ccncc2)C1` (stereo not drawn), which INHIBITION is on record?
A: 39.9%

Q: With `CNS(=O)(=O)CCCn1nnc(-c2ccc(F)c(C)c2)n1` as the compound, how does the INHIBITION read?
A: 31.66%

Q: For `Cn1nc(C2CCCN2)c2c(C(=O)NC3CC3)cc(C3CC3)nc21` (stereo not drawn), which INHIBITION is on record?
A: 11.43%

Q: `CS(=O)(=O)c1ccc(C(=O)NCc2nc3cc(F)ccc3[nH]2)cc1` was tested. Which INHIBITION did it give?
A: 44.61%

Q: Which INHIBITION does the source give for `CN(C)CC1(O)CCCN(c2nc(-c3ccccc3)no2)CC1` (stereo not drawn) here?
A: 76.6%

Q: `O=C(NCCN1CCOCC1)C1=NOC2(CCN(Cc3nccs3)C2)C1` (stereo not drawn) was tested. Which INHIBITION did it give?
A: 50.9%

Q: How did the INHIBITION turn out when `CCC(CNC(=O)c1nc(=O)[nH][nH]1)Oc1cccc(F)c1` (stereo not drawn) was run?
A: 6.92%

Q: `Cc1nccc(NCc2cncc3c2CCN(CC2CCOC2)C3)n1` (stereo not drawn) was tested. Which INHIBITION did it give?
A: 22.23%

Q: `Cc1nn(C)c2cnn(CCCNS(=O)(=O)Cc3ccccc3)c12` was tested. Which INHIBITION did it give?
A: -12.73%

Q: How did the INHIBITION turn out when `Cc1nc(C)n(CC2CCCCN2CC(=O)NC2CCOCC2)n1` (stereo not drawn) was run?
A: 60.31%

Q: Which INHIBITION does the source give for `COc1ccsc1C(=O)N1CCCC1c1c(C)nn(C)c1OC` (stereo not drawn) here?
A: -11.31%

Q: With `CCc1ccc(C(=O)Nc2ccc(CC3CC(=O)NC3=O)cc2)s1` (stereo not drawn) as the compound, how does the INHIBITION read?
A: -3.62%

Q: Which INHIBITION does the source give for `CN(C)Cc1nnc(C2CCCN(c3nc(C(N)=O)cs3)C2)n1C` (stereo not drawn) here?
A: 12.29%

Q: With `CN(Cc1cnccn1)CC1CCOc2ccccc2C1` (stereo not drawn) as the compound, how does the INHIBITION read?
A: 20.76%

Q: Which INHIBITION does the source give for `CCc1cc(CNC(=O)N2Cc3ccccc3N(C)CC2C)on1` (stereo not drawn) here?
A: 61.01%

Q: How did the INHIBITION turn out when `COc1ccc(C2=Nn3c(CCCN)nnc3-c3ccccc3C2)cc1` was run?
A: 6.9%

Q: With `CC(C)c1ccc(C(N)c2cccs2)cc1` (stereo not drawn) as the compound, how does the INHIBITION read?
A: -61.99%

Q: How did the INHIBITION turn out when `CNS(=O)(=O)c1ccc(C(=O)NCCc2ccccn2)cc1` was run?
A: 62.46%

Q: With `Cc1nc(O)cc(C2CCCN(C(=O)CN(C)c3ccccc3)C2)n1` (stereo not drawn) as the compound, how does the INHIBITION read?
A: -14.36%

Q: Which INHIBITION does the source give for `CS(=O)(=O)N1CC2(CCN(C3COC3)C2)Cc2ccccc21` (stereo not drawn) here?
A: 26.56%

Q: For `COc1ccc(C(=O)C2CCCN(c3nccc(N)n3)C2)c(C)c1` (stereo not drawn), which INHIBITION is on record?
A: 22.5%

Q: How did the INHIBITION turn out when `Cn1cc(N2C[C@@H]3CN(CC4CCOCC4)C[C@@H]3C2=O)cn1` was run?
A: -1.69%

Q: For `c1cnc(NC[C@@H]2CCC[C@@H]3CN(Cc4cccnc4)C[C@@H]32)nc1`, which INHIBITION is on record?
A: 7.08%

Q: For `Fc1cnc(N2C[C@@H]3C[C@@H](c4nc(C5CC5)cs4)O[C@@H]3C2)nc1`, which INHIBITION is on record?
A: 3.53%

Q: With `CC(O)CN1CCN(C(=O)c2cccn2Cc2ccccc2)CC1` (stereo not drawn) as the compound, how does the INHIBITION read?
A: 15.28%

Q: With `CCOc1ncccc1C(=O)N1CCCC(n2nc(C)cc2C)C1` (stereo not drawn) as the compound, how does the INHIBITION read?
A: 58.29%

Q: Which INHIBITION does the source give for `CCCn1cc(Cl)c(C(=O)N2C[C@H]3CC(OC)C[C@H]3C2)n1` (stereo partly drawn) here?
A: -13.75%

Q: Which INHIBITION does the source give for `CCS(=O)(=O)N1C[C@@H](c2nnc(C)o2)C[C@H]2OCC[C@H]21` here?
A: 11.87%

Q: `CCOC(=O)CC(C)Nc1nc(C2CCCC2)nc2c1cnn2C` (stereo not drawn) was tested. Which INHIBITION did it give?
A: 57.64%

Q: How did the INHIBITION turn out when `O=C([C@H]1C[C@H]2OCC[C@H]2N(CCc2ccccc2)C1)N1CCCCO1` was run?
A: -10.8%

Q: With `c1ccc(N2CC[C@@H]3CN(Cc4ccncc4)CCO[C@@H]3C2)cc1` as the compound, how does the INHIBITION read?
A: -19.36%
